# Laboratory results: the supplement of paper PMC11417369
# ± gives the standard deviation of the averaged measurements. In all, about 25,000 sequences were measured (“ln(normalized median fluorescence intensity)”: median about 8.9, highest 2% from about 10 on). Only a selection was taken, and the highest values are over-represented in it overall.
# Tested on: PfAP2-LT AP2 domain (GST-tagged)
# Assay: gcPBM binding intensity (ln(normalized median fluorescence intensity)); higher = stronger DNA binding
# How it was run: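 In this array assay, P. falciparum DNA-binding domains with a GST tag, expressed in E. coli, were applied for 1 h to primer-extended double-stranded 36-bp intergenic genomic probes and negative controls on an Agilent 4 × 180k array. Bound protein was visualised with Alexa488 anti-GST antibody at 488 nm. Binding intensity is the highest Masliner-normalised natural-log median intensity across replicate spots of either probe orientation.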
row,Sequence,gcPBM binding intensity (ln)
1,GAACAAACAAAGAAAGAACACACATACACAATATAC [CACACA_site8918],9.6 ± 0.38
2,ATTCATTATTCACCTTGTACACAAATGATTATCGTA [XGTACX_site455],8.93 ± 0.45
3,AAAAAAAAAAAACACACACACACACCCAAATATATA [CACACA_site150],10.22 ± 0.028
4,CACACTAAAAGACACACACACACACGCATATAAATA [CACACA_site7874],10.3 ± 0.4
5,TATAATGATGATGATAGTACGTATGAGTAAGAAAAA [XGTACX_site31],8.99 ± 0.54
6,ATCAACAAAACATACACACACATATATATATATATA [CACACA_site2989],10.32 ± 0.057
7,CCCTCCCCATGTTTAGTGCAAAAATATTTGAAATTG [GTGCAC_site9873],10.1 ± 0.057
8,AATAAAGCAATAAATACACACATATATATATATATA [CACACA_site2934],9.955 ± 0.0071
9,AAAAAAAAAACAAATACACACGCACCCAAAAAAAAA [CACACA_site8166],9.61 ± 0.18
10,TATATATACATATACACACATACGTACATACATATA [CACACA_site3585],9.13 ± 0.39
11,TTTCTTAAATATATTGAGGAATAAAAAGAAGAAAAG [GTGCAC_negctrl_site281],8.33 ± 0.4
12,AAAAAAAAATTAAAAACACACATATAAATAAATATA [CACACA_site6845],8.76 ± 0.54
13,ATGGTTTTTATTTTATGTACTTACTAAAATGAATAA [XGTACX_site4317],8.52 ± 0.37
14,ATAATGAAAAGGAACATACACACCCCATATAAATAT [CACACA_site3442],9.61 ± 0.12
15,CATATACATACACATACACACATACAGACATACACA [CACACA_site6919],9.63 ± 0.2
16,TATTTATTAATATGTACACACATCAACCATATTAAC [CACACA_site7001],9.04 ± 0.29
17,ATATTATAGTTATGAACATGCAAACATTACGAAATA [TGCATGCA_site54],8.76 ± 0.5
18,TTTTTTATGATTAACACACACACAAAAAAAAAAAAA [CACACA_site4130],9.03 ± 0.32
19,TAAAAATATAAAACATGTACATATATGCATATATTT [XGTACX_site8093],8.86 ± 0.48
20,AAAAAAAATACATACACACACACACCCACATATATA [CACACA_site3561],10.13 ± 0.05

row,Sequence,gcPBM binding intensity (ln)
1,TATTGTTTTAAAGAGACATGCAATATATATTATTCC [TGCATGCA_site752],8.51 ± 0.42
2,ATACAAATTGTTTAAAGTACAAATTACACCTCTTAA [XGTACX_site6888],8.62 ± 0.44
3,AAAAAATCACGACACACACACACACTAAAAAAAAAA [CACACA_site6792],10.1 ± 0.2
4,TATAAACACCCATATAAACACACATACATACATACA [CACACA_site8791],9.51 ± 0.33
5,TACAATAAGGATAAGTGTACATATGTGCATACATAT [XGTACX_site7188],8.96 ± 0.35
6,ATATTCTTTTTATGTGGTACTAATTTTTTTTTTTTA [XGTACX_site3791],8.66 ± 0.57
7,TGCACCCACCAACACACACACAACTAAAAAATAATG [CACACA_site2566],9.71 ± 0.42
8,AATAACCACCAACACACACACATATATATATATATA [CACACA_site3540],10.2 ± 0.24
9,ATATATTTCAAAGGGGTGCAGGCATATTTAAGCAAA,8.69 ± 0.49
10,AAAAATGAAAGGTGTACACATACAAACATAGAAAGA [CACACA_site5020],9.38 ± 0.52
11,AATATATAGAAACACACACACAAAAAAAAAAAAAAA [CACACA_site1326],9.27 ± 0.47
12,AAGAAAAAAAAAAAAACACACATATATATATATATA [CACACA_site2027],10.1 ± 0.14
13,CATACACCCATACATACACACATACATATATATATA [CACACA_site8591],9.62 ± 0.15
14,TAGACTCCCAGACACACACACACACCCATATAATAT [CACACA_site593],10.2 ± 0.35
15,AAATAAAAAAAAAAAAAAAATAACTTAAATGGGATA [TGCATGCA_negctrl_site595],8.33 ± 0.58
16,AAATTTGGCAAACACACACACACACCCACAGAGACA [CACACA_site4490],10.2 ± 0.13
17,TGAATGTAAGAAAATACACACTAGTATAGTAACACC [CACACA_site5131],9.24 ± 0.38
18,CAATTAAACAATTAAACATGCAAAATGATATAATAA [TGCATGCA_site240],8.87 ± 0.49
19,GATAAATCATATATAACACACATATGAATATTACAA [CACACA_site1321],8.98 ± 0.35
20,TATAAATACAGATACACACACACACCGATATATATA [CACACA_site5271],9.94 ± 0.18

row,Sequence,gcPBM binding intensity (ln)
1,AGTATACACAGACACACACACACATATATATATATA [CACACA_site8510],10.3 ± 0.42
2,TATTTGTAAATCGATACACACATATAGATTAATATA [CACACA_site6237],8.88 ± 0.35
3,AAACATATATTAAGCACACACAAACAAAAAAACAAA [CACACA_site2549],9.59 ± 0.61
4,ATAATTTGTGGACACACACACACACCGACATATATA [CACACA_site8718],9.97 ± 0.33
5,CATATATACGCATACACACACACACCCACACCCACA [CACACA_site1725],10.16 ± 0.05
6,TACACCCACCCACATACACACACATACACATATATA [CACACA_site8503],10.1 ± 0.21
7,AGTATACATATATATACACACACATATATATATATA [CACACA_site7883],9.805 ± 0.064
8,AAAACAATATACTGTAGTACTGATGATATATATATA [XGTACX_site7798],9.01 ± 0.38
9,TAAAATATAAAACACACACACATATATATATATATT [CACACA_site224],9.72 ± 0.11
10,TAACCATACATACATACACACACACCCACATATATA [CACACA_site8951],9.95 ± 0.13
11,AAAAAAAAAAAAAAATGTACATATATAATATTTATA [XGTACX_site5117],8.54 ± 0.57
12,TATTAATACAGACACACACACACACTAATTAAAATA [CACACA_site7967],9.96 ± 0.2
13,GAAACGATTTAATACACACACGTATTATAGATATAT [CACACA_site6666],9.25 ± 0.34
14,ATATTTTGTATAATCACACACACTATTCTTAAATAG [CACACA_site7270],9.23 ± 0.37
15,AATAATATCTGAAAATGTACATTTTATTATAAACAT [XGTACX_site8441],8.86 ± 0.45
16,AAAAAAAAAAAACACACACACACATAAATATATATA [CACACA_site149],10.1 ± 0.18
17,AAAAAAAACAGACACACACACAAATACATACACAAA [CACACA_site705],9.72 ± 0.31
18,TAAGACATGATATATACACACCTTGTTTTAATTTTC [CACACA_site5282],8.86 ± 0.45
